Inconclusive results are not listed. Activity calls are given as the source filed them. Calls come from the whole dose curve; as a rule, active = well fitted curve in the direction sought with a large enough effect; inconclusive = small, poorly fitted or top-dose-only effect, or another doubt; inactive = no such curve, though single readings can be large; an effect the other way counts as inactive or inconclusive.

Assay [1] concerns the target Thioredoxin reductase 1, cytoplasmic (Rattus norvegicus) (UniProt O89049). The assay is described as follows: qHTS Assay for Inhibitors of Mammalian Selenoprotein Thioredoxin Reductase 1 (TrxR1) (AID 488773).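 Note: drop in NADPH fluorescence over an 8 min run after selenite addition; series mostly up to about 57 µM; nearly all actives have a fitted effect of over 40% in size.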 Conditions: Potency: inhibition. The procedure, abridged: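 Inhibition is scored from the loss of NADPH fluorescence between first and last reads of an 8-min kinetic run. Selenite (400 uM) was the substrate, added after 15 min compound preincubation at room temperature.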
For orientation: Quantitative high-throughput screening tests each substance at several concentrations.

In assay [2] the target is Flap endonuclease 1 (Homo sapiens) (UniProt P39748). Description: qHTS Validation Assay for the Inhibitors of Human Flap endonuclease 1 (FEN1) (AID 488816). In short, it runs like this: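 Steps: add FEN1 (10 nM reagent) or buffer only; pin compounds; hold 15 min at room temperature; start with substrate, 50 nM final; read at 0 and 15 min; correct, normalize and fit a four-parameter Hill curve.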
Flap endonuclease 1 (Homo sapiens), sequence (P39748 whole entry, looked up): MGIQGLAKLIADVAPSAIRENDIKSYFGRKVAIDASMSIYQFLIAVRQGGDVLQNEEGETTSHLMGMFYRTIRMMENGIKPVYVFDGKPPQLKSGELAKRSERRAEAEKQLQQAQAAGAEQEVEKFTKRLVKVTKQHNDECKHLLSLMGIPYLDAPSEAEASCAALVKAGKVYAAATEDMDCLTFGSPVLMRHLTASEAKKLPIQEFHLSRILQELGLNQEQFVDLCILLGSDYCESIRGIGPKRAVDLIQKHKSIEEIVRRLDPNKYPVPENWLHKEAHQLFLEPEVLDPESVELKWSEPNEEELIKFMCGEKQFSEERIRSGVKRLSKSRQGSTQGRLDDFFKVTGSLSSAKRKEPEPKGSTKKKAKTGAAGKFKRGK

The target of assay [3] is M-phase phosphoprotein 8 (Homo sapiens) (UniProt Q99549). Description: qHTS Validation Assay for Inhibitors for MPP8 Chromodomain Interactions with Methylated Histone Tails (AID 488949). Note: nearly all actives have a fitted effect of over 55% in size. Note: potency is the fitted concentration of half-maximal effect. The procedure, abridged:
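MPP8 (50 nM) was pre-bound to 50 nM biotinylated H3(1-18)K9me3 peptide in PBS pH 7.4 with 0.01% Tween-20. Compounds were then added for 30 min at room temperature, and complex disruption was read by AlphaScreen with streptavidin donor and nickel-chelate acceptor beads.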

The target in assay [4] is Chromobox protein homolog 1 (Homo sapiens) (UniProt P83916). The assay is described as follows: qHTS Validation Assay for Inhibitors of HP1-beta Chromodomain Interactions with Methylated Histone Tails (AID 488953). Note: nearly all actives have a fitted effect of over 50% in size. Note: potency is the fitted concentration of half-maximal effect. The procedure, abridged:
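Compounds pinned into a preassembled complex of HP1-beta and trimethyl-K9 histone H3(1-18) biotin peptide (50 nM each; PBS pH 7.4, 0.01% Tween-20). After 30 min, bead-based AlphaScreen detection followed.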

For assay [5], the target named is Methanococcus maripaludis chaperonin (MmCpn) (UniProt Q6LX38). Description: High-Throughput Screening for Modulators of Cytosolic Chaperonin Activity: MmCpn Primary Screen (AID 488978).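 Note: 50 nM MmCpn enzyme hydrolysing 30 µM ATP at 37 °C.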 In short, it runs like this:
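MmCpn at 50 nM final was preincubated 5 min at RT with compound. ATP was then added at 30 uM final for 10 min at 37 C. ADP formed was detected by Transcreener HTRF (665/590 nm).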

Assay [6] deals with Transient receptor potential cation channel subfamily V member 1 (Homo sapiens) (UniProt Q8NER1). The assay is described as follows: HTS Assay for Compounds that Act as Enhancers of the Vanilloid Receptor 1 (AID 488979). The procedure, abridged:
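TRPV1-expressing cells loaded with Fluo-8 calcium dye; compounds added and calcium influx read kinetically for 3 min (agonist phase), then capsaicin at EC20 added and read 2 min more for enhancement. Fluorescence ex 480/em 520 nm.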

The target of assay [7] is D(1A) dopamine receptor (Homo sapiens) (UniProt P21728). The assay is described as follows: HTS Assay for Allosteric Agonists of the Human D1 Dopamine Receptor: Primary Screen for Agonists (AID 488981). In short, it runs like this:
(§1)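 Tetracycline-induced HEK293 T-REx cells force-coupled to calcium signalling were incubated overnight at 30 C and dye-loaded at room temperature. Calcium flux over 180 s after compound addition flagged agonists; a further 180 s read after EC20 dopamine flagged potentiators.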

Assay [8] shares this target. Description: HTS Assay for Allosteric Agonists of the Human D1 Dopamine Receptor: Primary Screen for Potentiators (AID 488982). Note: potency is the fitted concentration of half-maximal effect. The procedure, abridged: as §1
Assay [9] shares this target. The assay is described as follows: HTS Assay for Allosteric Agonists of the Human D1 Dopamine Receptor: Primary Screen for Antagonists (AID 488983).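 Note: calcium flux response to an EC80 dopamine challenge measured with no-wash dye; nearly all actives have a fitted effect of over 65% in size.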 Note: potency is the fitted concentration of half-maximal effect. In short, it runs like this: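 In this primary screen, compounds are applied to calcium-dye-loaded HEK293 T-REx cells with force-coupled D1 expression induced overnight at 30 C. An EC80 of dopamine follows the 180 s compound phase, and calcium is monitored for a further 180 s.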

Assay [10] has as its target Thyrotropin receptor (Homo sapiens) (UniProt P16473). The assay is described as follows: qHTS Assay for Antagonists of the Thyroid Stimulating Hormone Receptor (AID 488980). Note: series mostly up to about 58 µM. The procedure, abridged: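 TSHR-transfected HEK293 cells (2000/well) in HEPES-buffered HBSS with 70 uM RO 20-1724 were stimulated with 4 nM TSH (EC80, final) in the presence of compound. cAMP was measured by HTRF competition after lysis and 30 min at RT.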

Chromobox protein homolog 1 (Homo sapiens), sequence (P83916 whole entry, looked up): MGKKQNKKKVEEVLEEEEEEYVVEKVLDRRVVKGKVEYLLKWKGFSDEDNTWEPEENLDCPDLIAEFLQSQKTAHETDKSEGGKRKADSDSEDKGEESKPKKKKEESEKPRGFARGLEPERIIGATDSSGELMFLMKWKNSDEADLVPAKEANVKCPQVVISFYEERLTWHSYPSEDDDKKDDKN
Methanococcus maripaludis chaperonin (MmCpn), sequence (Q6LX38 1-543): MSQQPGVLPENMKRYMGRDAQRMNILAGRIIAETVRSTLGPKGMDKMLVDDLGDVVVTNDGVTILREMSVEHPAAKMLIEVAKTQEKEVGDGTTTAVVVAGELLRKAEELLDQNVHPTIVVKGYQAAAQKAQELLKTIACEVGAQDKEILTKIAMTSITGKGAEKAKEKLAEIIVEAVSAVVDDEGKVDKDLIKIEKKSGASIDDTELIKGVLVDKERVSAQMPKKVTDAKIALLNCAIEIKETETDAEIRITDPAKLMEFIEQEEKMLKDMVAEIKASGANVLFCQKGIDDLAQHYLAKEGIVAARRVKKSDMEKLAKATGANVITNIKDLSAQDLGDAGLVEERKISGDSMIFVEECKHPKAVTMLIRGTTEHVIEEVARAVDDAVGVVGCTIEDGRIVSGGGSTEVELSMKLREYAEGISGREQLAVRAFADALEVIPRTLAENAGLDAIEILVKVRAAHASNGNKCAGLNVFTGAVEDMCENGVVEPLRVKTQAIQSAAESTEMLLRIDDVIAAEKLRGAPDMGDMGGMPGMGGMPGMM
Transient receptor potential cation channel subfamily V member 1 (Homo sapiens), sequence (Q8NER1 whole entry, looked up): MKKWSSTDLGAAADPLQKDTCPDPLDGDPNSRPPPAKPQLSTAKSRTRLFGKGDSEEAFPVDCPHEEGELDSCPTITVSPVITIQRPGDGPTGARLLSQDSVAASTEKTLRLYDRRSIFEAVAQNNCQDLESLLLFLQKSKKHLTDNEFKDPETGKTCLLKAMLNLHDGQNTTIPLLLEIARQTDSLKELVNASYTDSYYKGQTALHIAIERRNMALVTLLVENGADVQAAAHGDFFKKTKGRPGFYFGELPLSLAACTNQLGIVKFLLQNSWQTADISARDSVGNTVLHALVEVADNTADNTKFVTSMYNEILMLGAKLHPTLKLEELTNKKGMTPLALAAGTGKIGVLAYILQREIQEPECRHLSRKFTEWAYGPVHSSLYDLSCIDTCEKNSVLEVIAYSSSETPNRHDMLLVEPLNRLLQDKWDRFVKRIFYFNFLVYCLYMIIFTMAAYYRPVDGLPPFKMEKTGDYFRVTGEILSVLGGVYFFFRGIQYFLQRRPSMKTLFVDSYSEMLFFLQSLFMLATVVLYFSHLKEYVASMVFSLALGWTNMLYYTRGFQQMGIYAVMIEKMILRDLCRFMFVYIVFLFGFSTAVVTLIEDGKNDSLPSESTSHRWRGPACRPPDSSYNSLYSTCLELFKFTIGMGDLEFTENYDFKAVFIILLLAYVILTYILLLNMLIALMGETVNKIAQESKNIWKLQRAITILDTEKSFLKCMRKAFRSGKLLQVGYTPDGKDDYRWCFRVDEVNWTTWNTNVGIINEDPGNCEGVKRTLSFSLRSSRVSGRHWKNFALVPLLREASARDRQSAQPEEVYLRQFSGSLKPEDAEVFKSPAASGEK
Thioredoxin reductase 1, cytoplasmic (Rattus norvegicus), sequence (O89049 whole entry, looked up): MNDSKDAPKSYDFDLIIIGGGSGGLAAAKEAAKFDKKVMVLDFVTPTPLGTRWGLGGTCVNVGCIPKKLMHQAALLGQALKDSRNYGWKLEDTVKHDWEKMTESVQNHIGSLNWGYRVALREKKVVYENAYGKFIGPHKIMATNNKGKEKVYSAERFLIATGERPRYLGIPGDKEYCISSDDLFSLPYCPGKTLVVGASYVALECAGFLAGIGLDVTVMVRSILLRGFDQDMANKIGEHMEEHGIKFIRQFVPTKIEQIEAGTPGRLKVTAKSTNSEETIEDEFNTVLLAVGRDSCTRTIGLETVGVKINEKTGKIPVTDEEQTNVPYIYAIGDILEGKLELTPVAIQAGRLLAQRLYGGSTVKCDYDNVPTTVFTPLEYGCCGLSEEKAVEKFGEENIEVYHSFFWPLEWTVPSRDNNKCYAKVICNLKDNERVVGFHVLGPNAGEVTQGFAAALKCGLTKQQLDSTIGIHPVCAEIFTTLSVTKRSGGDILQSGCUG
M-phase phosphoprotein 8 (Homo sapiens), sequence (Q99549 whole entry, looked up): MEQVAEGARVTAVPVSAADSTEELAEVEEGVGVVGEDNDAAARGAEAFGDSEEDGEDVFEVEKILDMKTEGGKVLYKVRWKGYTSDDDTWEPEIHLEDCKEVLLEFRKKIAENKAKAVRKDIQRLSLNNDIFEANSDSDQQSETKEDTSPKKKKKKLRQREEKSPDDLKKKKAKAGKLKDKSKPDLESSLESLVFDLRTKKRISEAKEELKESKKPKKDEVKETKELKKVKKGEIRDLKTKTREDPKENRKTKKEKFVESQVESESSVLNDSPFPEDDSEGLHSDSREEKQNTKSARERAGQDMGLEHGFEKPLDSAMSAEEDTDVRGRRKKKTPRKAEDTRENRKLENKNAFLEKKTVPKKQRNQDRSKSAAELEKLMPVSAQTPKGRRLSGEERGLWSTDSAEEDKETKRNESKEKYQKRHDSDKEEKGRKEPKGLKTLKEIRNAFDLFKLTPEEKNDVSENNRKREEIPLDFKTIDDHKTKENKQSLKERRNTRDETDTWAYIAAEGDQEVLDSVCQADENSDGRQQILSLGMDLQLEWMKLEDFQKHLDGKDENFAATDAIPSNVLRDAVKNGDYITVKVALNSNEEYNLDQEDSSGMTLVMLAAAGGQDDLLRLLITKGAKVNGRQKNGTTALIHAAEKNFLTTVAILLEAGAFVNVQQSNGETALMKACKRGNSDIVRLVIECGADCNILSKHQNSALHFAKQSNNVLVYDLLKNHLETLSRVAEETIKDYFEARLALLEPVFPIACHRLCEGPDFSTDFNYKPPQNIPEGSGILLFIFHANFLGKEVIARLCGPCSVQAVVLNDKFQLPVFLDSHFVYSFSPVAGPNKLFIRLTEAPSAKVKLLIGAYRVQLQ
D(1A) dopamine receptor (Homo sapiens), sequence (P21728 whole entry, looked up): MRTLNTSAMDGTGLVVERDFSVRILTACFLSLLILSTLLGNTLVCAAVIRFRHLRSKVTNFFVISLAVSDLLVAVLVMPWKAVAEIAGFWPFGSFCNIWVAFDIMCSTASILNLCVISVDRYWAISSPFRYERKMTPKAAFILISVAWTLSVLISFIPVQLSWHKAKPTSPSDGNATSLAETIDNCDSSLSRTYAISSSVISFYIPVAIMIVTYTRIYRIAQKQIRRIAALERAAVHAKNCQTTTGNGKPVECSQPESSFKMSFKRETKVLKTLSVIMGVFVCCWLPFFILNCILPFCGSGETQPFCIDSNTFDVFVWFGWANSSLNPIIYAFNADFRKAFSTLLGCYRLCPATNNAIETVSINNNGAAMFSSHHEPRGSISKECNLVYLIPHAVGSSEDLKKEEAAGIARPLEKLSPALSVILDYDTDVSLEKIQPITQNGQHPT
Thyrotropin receptor (Homo sapiens), sequence (P16473 whole entry, looked up): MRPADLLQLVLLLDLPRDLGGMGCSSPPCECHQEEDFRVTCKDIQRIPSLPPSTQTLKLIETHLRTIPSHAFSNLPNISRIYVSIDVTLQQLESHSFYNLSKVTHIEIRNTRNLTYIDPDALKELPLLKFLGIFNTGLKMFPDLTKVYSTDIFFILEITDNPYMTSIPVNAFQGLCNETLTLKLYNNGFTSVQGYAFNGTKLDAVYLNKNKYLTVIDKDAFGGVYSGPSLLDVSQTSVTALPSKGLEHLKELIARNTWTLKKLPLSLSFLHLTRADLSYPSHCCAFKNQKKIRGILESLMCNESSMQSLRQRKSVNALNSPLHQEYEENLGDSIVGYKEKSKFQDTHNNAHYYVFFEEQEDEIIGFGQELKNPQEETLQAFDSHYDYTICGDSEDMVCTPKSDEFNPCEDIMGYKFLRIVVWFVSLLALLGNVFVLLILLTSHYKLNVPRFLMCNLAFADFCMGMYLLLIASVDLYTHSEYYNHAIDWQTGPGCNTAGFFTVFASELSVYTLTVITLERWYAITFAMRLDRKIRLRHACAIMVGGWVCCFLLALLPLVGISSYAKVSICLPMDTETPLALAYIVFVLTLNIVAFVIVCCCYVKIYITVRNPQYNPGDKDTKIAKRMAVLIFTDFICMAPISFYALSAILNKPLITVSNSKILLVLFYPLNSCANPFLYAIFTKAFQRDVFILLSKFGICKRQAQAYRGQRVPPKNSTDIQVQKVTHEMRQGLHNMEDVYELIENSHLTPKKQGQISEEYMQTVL

As for `CN1CCN(C2=Nc3ccccc3Oc3ccc(Cl)cc32)CC1`, the Potency result in [1], in [2], in assay [3], in [4], in assay [7] and in assay [8] was “inactive” throughout. Further, the compound was called inactive in assay [5] and in assay [6]. The Potency in [9] is 0.398 µM (active).
For the compound `Cc1ccc(=O)n(-c2ccccc2)c1`, the Potency result in assay [1], in assay [2], in assay [3], in assay [4], in assay [7] and in assay [8] was “inactive” throughout. Moreover, the Potency result in [9] was “inactive”. For the same compound, the result in assay [5] and in assay [6] was inactive.
Turning to `CC(C)(C)NCC(O)c1cc(O)cc(O)c1` (configuration not stated), the Potency result in assay [1], in assay [2], in [3], in [4], in [7] and in assay [8] was “inactive” each time. Further, the Potency result in [9] was “inactive”. The compound was called inactive in assay [5] and in assay [6].
Turning to `NC(=O)N1c2ccccc2C=Cc2ccccc21`, the Potency entry in [1], in assay [2], in [3], in assay [4], in assay [7] and in [8] was “inactive” throughout. The Potency entry in [9] is “inactive”. Besides, the call in [5] and in assay [6] was inactive.
With `CSc1ccc(C(=O)c2[nH]c(=O)[nH]c2C)cc1`, the Potency result in [1], in [2], in assay [3], in [4], in assay [7] and in assay [9] was “inactive” throughout. For the same compound, the call in assay [5] and in assay [6] was inactive. Further, in [8], the Potency was 2.31 µM (active).
Take `CCO/C([O-])=N/c1c[n+](N2CCOCC2)no1`: the Potency entry in [1], in assay [2], in [3], in [4], in assay [7] and in assay [8] was “inactive” in each case. For the same compound, in [9], the Potency result was “inactive”. For the same compound, the compound was called inactive in assay [5] and in assay [6].
Regarding `CC(C)(Oc1ccc(CCNC(=O)c2ccc(Cl)cc2)cc1)C(=O)O`, the Potency result in [1], in assay [2], in assay [3], in assay [4], in assay [7] and in assay [8] was “inactive” in each case. The Potency entry in [9] was “inactive”. Besides, the call in assay [5] was inactive.
For `c1ccc2c(c1)CCCC2C1=NCCN1` (configuration not stated), the Potency entry in assay [1], in assay [2], in [3], in [4], in assay [7] and in assay [9] was “inactive” throughout. Also, the call in [5] and in assay [6] was inactive.
Consider `CCOC(=O)c1cnc2c(cnn2CC)c1NN=C(C)C`, for which the Potency result in assay [1], in assay [2], in assay [3], in assay [4], in [7] and in assay [8] was “inactive” throughout. In assay [9], the Potency entry is “inactive”. Also, the compound was called inactive in [5] and in assay [6].
For the compound `CCN(CC)CCCN(c1ccccc1)C1Cc2ccccc2C1`, the Potency entry in assay [1], in assay [2], in assay [3], in [4], in assay [7] and in assay [8] was “inactive” each time. The compound was called inactive in assay [5].
Turning to `CN(C(=O)CCCOc1ccc2[nH]c(=O)ccc2c1)C1CCCCC1`, the Potency result in assay [1], in assay [2], in [3], in assay [4], in assay [7] and in assay [8] was “inactive” throughout. Further, the Potency result in assay [9] was “inactive”. Moreover, the result in assay [5] and in assay [6] was inactive.
As for `CN(C)CC[C@@H](c1ccc(Br)cc1)c1ccccn1`, the Potency result in assay [1], in assay [2], in assay [3], in assay [4], in assay [7] and in assay [8] was “inactive” each time. Moreover, the Potency result in [9] was “inactive”. For the same compound, the result in assay [5] and in assay [6] was inactive.
`CN1C(=O)CC[C@H]1c1cccnc1`: the Potency entry in assay [1], in [2], in assay [3], in assay [4], in [7] and in assay [8] was “inactive” in each case. Moreover, the Potency result in [9] was “inactive”. For the same compound, the call in assay [5] was inactive.
Regarding `CC(=O)Nc1nnc(S(N)(=O)=O)s1`, the Potency entry in [1], in assay [2], in assay [3], in [4], in assay [7] and in [8] was “inactive” throughout. Besides, the Potency result in [9] is “inactive”. The compound was called inactive in assay [5] and in assay [6].
As to `CCCN(CCC)C(=O)C(CCC(=O)O)NC(=O)c1ccccc1` (configuration not stated), the Potency entry in [1], in assay [2], in assay [3], in assay [4], in assay [7] and in assay [8] was “inactive” each time. Further, the Potency entry in [9] is “inactive”. Also, the outcome in assay [5] and in assay [6] was inactive.
As to `CC(C)[N+](C)(CCOC(=O)C1c2ccccc2Oc2ccccc21)C(C)C`, the Potency entry in assay [1], in assay [2], in assay [3], in assay [4], in [7] and in [8] was “inactive” in each case. Moreover, the Potency result in [9] was “inactive”. In addition, the result in assay [5] and in [6] was inactive.
Regarding `C[C@]12CC[C@@H]3c4ccc(O)cc4C[C@@H](CCCCCCCCCS(=O)CCCC(F)(F)C(F)(F)F)[C@H]3[C@@H]1CC[C@@H]2O` (some centres not stated), the Potency entry in assay [1], in [2], in [3], in [4], in assay [7] and in assay [8] was “inactive” throughout. Further, the Potency result in assay [9] is “inactive”. In addition, in assay [5], the compound was classed as inactive.
Regarding `CCN(CC)CCNC(=O)c1ccc(NC(C)=O)cc1`, the Potency result in assay [1], in [2], in [3], in assay [4], in assay [7] and in [8] was “inactive” each time. Besides, the Potency entry in [9] is “inactive”. Also, the outcome in assay [5] and in assay [6] was inactive.
`NS(=O)(=O)c1cc2c(cc1Cl)NC(C1CC3C=CC1C3)NS2(=O)=O` (configuration not stated): the Potency entry in assay [1], in assay [2], in [3], in [4], in assay [7] and in assay [9] was “inactive” in each case. Further, the call in [5] and in assay [6] was inactive.
Turning to `CN(C)CC/C=C1\c2ccccc2COc2ccccc21`, the Potency result in assay [1], in assay [2], in [3], in [4], in [7] and in [8] was “inactive” each time. For the same compound, the call in assay [5] and in assay [10] was inactive.
On to `OCCN1CCN(CC/C=C2/c3ccccc3Sc3ccc(C(F)(F)F)cc32)CC1`, for which the Potency result in assay [1], in assay [2], in assay [7] and in assay [8] was “inactive” in each case. Moreover, the Potency in assay [3] is 25.1 µM (active); in assay [4], 35.5 µM (active). The result in [5] was inactive.
As for `NC/C=C/C(=O)O`, the Potency result in assay [1], in assay [2], in assay [3], in [4], in assay [7] and in assay [8] was “inactive” throughout. In assay [9], the Potency entry was “inactive”. Moreover, the result in assay [5] and in assay [6] was inactive.
In the case of `O=C(O)CN(CCN(CC(=O)O)CC(=O)O)CCN(CC(=O)O)CC(=O)O`, the Potency result in [1], in [2], in assay [3], in assay [4], in assay [7] and in assay [8] was “inactive” throughout. In addition, the Potency entry in assay [9] was “inactive”. Besides, the compound was called inactive in assay [5] and in assay [6].
Consider `Nc1ncn([C@@H]2O[C@H](CO)[C@@H](O)[C@H]2O)c(=O)n1`, for which the Potency result in assay [1], in assay [2], in assay [3], in [4], in assay [7] and in [8] was “inactive” throughout. Also, in [9], the Potency result was “inactive”. Further, the result in [5] and in assay [6] was inactive.
Turning to `Fc1ccc(C(c2ccc(F)cc2)N2CCN(C/C=C/c3ccccc3)CC2)cc1`, the Potency result in assay [1], in assay [2], in assay [3], in [7], in assay [8] and in assay [9] was “inactive” in each case. In addition, the result in assay [5] and in assay [6] was inactive.
Take `OCCN1CCN(CCCN2c3ccccc3C=Cc3ccccc32)CC1`: the Potency result in assay [1], in [2], in assay [3], in assay [7] and in assay [8] was “inactive” throughout. Further, the call in assay [5] and in [6] was inactive. Further, the Potency in assay [9] was 11.2 µM (active).

The values above are taken from PubChem BioAssay (NCATS).
